# From PubChem BioAssay (NCATS)
# Several values for one entry are separate records, joined by “and”; a condition that tells them apart may be missing. Identical values can stand only once. Unmarked numbers belong to inactive results. Results filed as inconclusive are left out. Activity calls are given as the source filed them. Unless noted, the call rests on the fitted dose curve; in most records, active means well fitted curve in the direction sought with a large enough effect; inconclusive means small, poorly fitted or top-dose-only effect, or another doubt; inactive means no such curve, though single readings can be large; an effect the other way counts as inactive or inconclusive.
# Legend:
# [1] = AP1 Signaling Pathway (AID 357; active means well fitted curve in either direction with a large enough effect, not every such curve was filed as active;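 further: ME-180 reporter cells stimulated with EGF at its EC50 level; on the % scale 0 is the no-effect control and ±100 the full control effect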); conditions: ME-180 AP-1-bla reporter, EGF-induced, beta-lactamase ratio, 5 h; at 17.2 µM (top of the series)
# Procedure, shortened: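 A ratiometric CCF4 readout (405 nm excitation; 460 and 530 nm emission) quantified AP-1-driven beta-lactamase in ME-180 cells after 5 h with compound and EC50 EGF; AC50 values were derived for activators and inhibitors.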
# [2] = NFAT Signaling Pathway (AID 444; active means well fitted curve in either direction with a large enough effect, not every such curve was filed as active;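 further: carbachol stimulus at about its EC50 of 1 µM final; on the % scale 0 is the no-effect control and ±100 the full control effect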); conditions: Jurkat NFAT-bla M1, carbachol, beta-lactamase ratio, 5 h; at 17.2 µM (top of the series)
# Procedure, shortened: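 Jurkat cells with NFAT-driven β-lactamase reporter and co-expressed M1 receptor, stimulated with carbachol (final 1 uM, ~EC50), compound titration, 5 h at 37 °C. CCF4 loaded 1 h at RT; 460/530 nm ratio gave %activity and AC50.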
# [3] = biological target: Glucocorticoid receptor (Homo sapiens) (UniProt P04150); experiment: GR-GFP Redistribution (AID 450;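 active means compounds whose dose series gives a full or clear partial fitted curve of increased nuclear translocation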; further: potency means the concentration at half of the fitted maximal effect); conditions: U2OS GR-GFP nuclear translocation, laser cytometry, 2 h
# Sequence of Glucocorticoid receptor (Homo sapiens) (P04150 whole entry, looked up, the tested form may be a part): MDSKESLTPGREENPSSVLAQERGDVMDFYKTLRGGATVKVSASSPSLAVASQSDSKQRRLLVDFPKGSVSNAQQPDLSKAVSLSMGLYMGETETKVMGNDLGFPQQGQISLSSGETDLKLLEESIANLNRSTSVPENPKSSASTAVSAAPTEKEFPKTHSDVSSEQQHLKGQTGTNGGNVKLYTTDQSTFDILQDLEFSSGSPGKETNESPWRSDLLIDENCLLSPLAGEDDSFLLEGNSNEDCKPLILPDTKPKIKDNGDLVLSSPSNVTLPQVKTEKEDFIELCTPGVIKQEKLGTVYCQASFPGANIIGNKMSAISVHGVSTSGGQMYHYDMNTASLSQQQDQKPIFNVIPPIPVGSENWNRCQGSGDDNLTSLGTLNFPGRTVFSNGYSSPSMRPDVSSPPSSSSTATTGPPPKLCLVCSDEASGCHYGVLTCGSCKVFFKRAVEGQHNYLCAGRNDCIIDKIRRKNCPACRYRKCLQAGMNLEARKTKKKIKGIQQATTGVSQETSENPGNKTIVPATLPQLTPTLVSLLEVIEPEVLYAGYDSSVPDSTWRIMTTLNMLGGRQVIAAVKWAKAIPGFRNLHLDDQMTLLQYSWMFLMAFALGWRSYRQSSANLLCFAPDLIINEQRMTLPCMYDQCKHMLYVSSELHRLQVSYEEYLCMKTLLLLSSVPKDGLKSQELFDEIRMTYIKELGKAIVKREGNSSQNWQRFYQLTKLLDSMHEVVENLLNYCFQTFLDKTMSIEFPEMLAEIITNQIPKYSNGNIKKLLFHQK
# [4] = Cell Viability - BJ (AID 421; calls by dose curve;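 further: potency means the concentration at half of the fitted maximal effect; cells exposed to compound for 40 hours at 37 °C before readout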); conditions: BJ fibroblast viability, qHTS
# Procedure, shortened: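 Quantitative HTS: ATP depletion in BJ cells after 40 hr compound exposure in complete culture medium, detected with CellTiter-Glo; AC50 from standard Hill fits.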
# [5] = Cell Viability - Jurkat (AID 426;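 active means dose-dependent loss of cell ATP signal giving a full or clear fitted curve, ranked by lower potency value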; further: potency means the concentration at half of the fitted maximal effect); conditions: qHTS
# Procedure, shortened: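 Jurkat (clone E6-1, human T-cell leukemia) cells, 5000/well in complete medium, were exposed to compound for 40 hr at 37 °C. Viability was read as intracellular ATP by CellTiter-Glo luminescence; AC50 came from Hill fits of concentration-response data.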
# [6] = Cell Viability - Hek293 (AID 427;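 active means compounds whose dose-response curve shows a full or clear partial loss of cell viability, called from curve shape rather than a numeric limit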;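 further: potency means the concentration at half of the fitted maximal effect; cells exposed to compound for 40 hours at 37 °C before reading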); conditions: qHTS
# Procedure, shortened: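 AC50 values derive from Hill-modelled concentration-response of ATP-based luminescence, normalized between DMSO-only and 100 uM tamoxifen controls. Cells were exposed in complete culture medium for 40 hr at 37 °C before detection.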
# [7] = Cell Viability - HepG2 (AID 433; calls by dose curve;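 further: potency means the concentration at half of the fitted maximal effect; potency for ATP loss meaning cytotoxicity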); conditions: qHTS
# Procedure, shortened: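 Cytotoxicity read as ATP loss (CellTiter-Glo luminescence) after 40 hr compound exposure of HepG2, 1500 cells/well, 37 °C. AC50 by Hill equation; 0% set by DMSO, 100% inhibition by 100 uM tamoxifen.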
# [8] = biological target: Mitogen-activated protein kinase 10 (Mus musculus) (UniProt Q61831); experiment: JNK3 AlphaScreen Assay (AID 530; active means well fitted curve in either direction with a large enough effect, not every such curve was filed as active;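 further: kinase came from lysate of stimulated human HepG2 cells; signal reports phosphorylation of biotinylated GST-cJun 1-79 at Ser73 with 10 µM ATP; on the % scale 0 is the no-effect control and ±100 the full control effect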); conditions: JNK3 lysate, c-Jun phosphorylation; series mostly up to 57.1 µM
# Procedure, shortened: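 qHTS format: compounds tested as titrations against IL-1beta/TNF-alpha-activated HepG2 lysate JNK3 with biotin-GST-cJun substrate and 10 uM ATP at room temperature. Loss of anti-phospho-cJun AlphaScreen signal indicates inhibition.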
# [9] = Cell Viability - N2a (AID 540); conditions: N2a mouse neuroblastoma cell viability; activity change, negative = cytotoxicity: at 92.2 µM (top of the series);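 further: plate controls were DMSO alone for no effect and tamoxifen control for full effect; nearly all actives have a fitted effect of over 45% in size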
# Procedure, shortened: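 Mouse neuroblastoma N2a cells (1500/well) were preincubated 5 hr at 37 °C, then exposed to compounds for 40 hr at 37 °C in complete medium. Viability was read as intracellular ATP by CellTiter-Glo luminescence; AC50 from Hill fits.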
# [10] = Cell Viability - HUV-EC-C (AID 542); conditions: HUV-EC-C endothelial cell viability, qHTS; series mostly up to 92.2 µM; further: nearly all actives have a fitted effect of over 35% in size; further: potency means the concentration at half of the fitted maximal effect
# Procedure, shortened: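 HUV-EC-C normal human vascular endothelial cells, 1000 cells/well, pre-incubated 5 hr at 37 °C, then exposed to compounds for 40 hr at 37 °C in complete medium. Viability measured as intracellular ATP by CellTiter-Glo luminescence; AC50 from Hill fits.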
# [11] = Cell Viability - H-4-II-E (AID 543); conditions: H-4-II-E rat hepatoma viability; series mostly up to 92.2 µM; further: nearly all actives have a fitted effect of over 35% in size; further: potency means the concentration at half of the fitted maximal effect
# Procedure, shortened: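 Rat hepatoma H-4-II-E cells (1500/well) were plated, incubated 5 hr at 37 °C, then exposed to compounds for 40 hr at 37 °C. Cellular ATP was read by CellTiter-Glo luminescence; AC50 came from Hill-equation fits of concentration-response data.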
# [12] = Cell Viability - SH-SY5Y (AID 544); conditions: SH-SY5Y neuroblastoma cell viability; series mostly up to 92.2 µM; further: nearly all actives have a fitted effect of over 55% in size; further: potency means the concentration at half of the fitted maximal effect
# Procedure, shortened: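 Human neuroblastoma SH-SY5Y cells (1500/well) in complete medium were exposed to compounds for 40 hr at 37 °C; intracellular ATP was then quantified by CellTiter-Glo luminescence after 20 min at room temperature. AC50 came from Hill-equation concentration-response fits.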
# [13] = Cell Viability - Renal Proximal Tubule (AID 545); conditions: renal proximal tubule cells viability, primary cells of rat origin; series mostly up to 91.7 µM; further: nearly all actives have a fitted effect of over 40% in size; further: potency means the concentration at half of the fitted maximal effect;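 on activity change, negative = cytotoxicity: 0% = DMSO only and -100% = 100 µM tamoxifen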
# Procedure, shortened: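 Viability taken as intracellular ATP (CellTiter-Glo luminescence) after 40 hr, 37 °C compound treatment of primary proximal tubule cells from rat kidney, 1000 cells/well; Hill-equation fits of qHTS concentration-response data gave AC50.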
# [14] = Stat Signaling Pathway (AID 446; active means well fitted curve in either direction with a large enough effect, not every such curve was filed as active;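 further: ME-180 cervical cancer cells given 40 pM IL-6 alongside compound; SIE-controlled beta-lactamase reporter measured as 460/530 nm FRET emission ratio; on the % scale 0 is the no-effect control and ±100 the full control effect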); conditions: ME-180 (cervical carcinoma) SIE beta-lactamase reporter, IL-6 stimulated, 5 h; at 17.2 µM (top of the series)
# Procedure, shortened: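 IL-6/STAT signaling read in ME-180 cells via an SIE beta-lactamase reporter. Stimulus was 40 pM IL-6 (its AC50) for 5 hrs, so both activation and inhibition register.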
# [15] = Cell Viability - NIH 3T3 (AID 541); conditions: NIH 3T3 cell viability, qHTS; activity change, negative = cytotoxicity: at 92.2 µM (top of the series);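 further: plate controls were DMSO alone for no effect and tamoxifen positive control for full effect; nearly all actives have a fitted effect of over 25% in size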
# Procedure, shortened: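 NIH 3T3 mouse embryo fibroblasts (1000 cells/well) were plated in complete medium and treated with compound for 40 hr at 37 °C. Viability was read as intracellular ATP by CellTiter-Glo luminescence; AC50 values came from Hill-equation fits of concentration-response data.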
# [16] = Cell Viability - Mesenchymal (AID 546); conditions: mesenchymal cells viability, qHTS; series mostly up to 91.7 µM;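 further: cells exposed to compound for 40 hours before reading; 0% = DMSO only and -100% = 100 µM tamoxifen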
# Procedure, shortened: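 Human kidney mesenchymal cells from normal renal glomeruli, 1000 cells/well, rested 5 hr at 37 °C, then treated 40 hr at 37 °C in complete medium. Cellular ATP read by CellTiter-Glo luminescence; AC50 from Hill-equation fits.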
# [17] = biological target: Cytochrome P450 1A2 (Homo sapiens) (UniProt P05177); experiment: p450-cyp1a2 (AID 410; calls by dose curve; further: potency means the concentration at half of the fitted maximal effect); conditions: recombinant CYP1A2, luciferin-ME demethylation, luminescence; series mostly up to 25.6 µM
# Sequence of Cytochrome P450 1A2 (Homo sapiens) (P05177 whole entry, looked up): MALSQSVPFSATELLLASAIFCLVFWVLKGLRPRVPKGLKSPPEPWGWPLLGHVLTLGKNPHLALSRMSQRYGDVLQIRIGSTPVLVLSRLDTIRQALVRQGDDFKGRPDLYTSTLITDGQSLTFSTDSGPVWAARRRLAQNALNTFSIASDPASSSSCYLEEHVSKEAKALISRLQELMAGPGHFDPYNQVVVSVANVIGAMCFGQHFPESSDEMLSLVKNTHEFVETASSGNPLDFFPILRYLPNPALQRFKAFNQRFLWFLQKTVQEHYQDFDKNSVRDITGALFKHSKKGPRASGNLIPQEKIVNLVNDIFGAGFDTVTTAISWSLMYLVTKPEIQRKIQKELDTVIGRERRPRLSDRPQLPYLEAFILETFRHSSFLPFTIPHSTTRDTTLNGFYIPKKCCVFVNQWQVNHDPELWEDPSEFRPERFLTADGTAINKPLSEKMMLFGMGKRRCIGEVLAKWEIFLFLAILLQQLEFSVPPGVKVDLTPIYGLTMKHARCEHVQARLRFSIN
# Procedure, shortened: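 Human CYP1A2 (20nM) demethylated Luciferin-ME at its Km (100uM) in 100mM KPO4. After 10 min compound preincubation, NADPH regeneration ran the reaction 60 min at room temperature. Luciferin was read by luminescence, normalized to 57 uM furafylline.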
# [18] = biological target: Glucocorticoid receptor (Homo sapiens) (UniProt P04150); experiment: GR-EFC Redistribution (AID 451; calls by dose curve; further: potency means the concentration at half of the fitted maximal effect); conditions: CHO-K1 GR-EFC translocation, beta-gal luminescence, 2 h
# Procedure, shortened: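 CHO-K1 cells expressing nuclear EA and GR-ED fragments of b-gal; compounds titrated up to 46 uM final, 2 h at 37 C. GR nuclear translocation read as complemented b-gal luminescence after 1 h RT detection.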
# [19] = biological target: 3',5'-cyclic-AMP phosphodiesterase 4B (Homo sapiens) (UniProt Q07343); experiment: qHTS Assay for Inhibitors of PDE-IV (AID 607; active means well fitted activation curve with a large enough effect in the main read-out, with a control signal flat, not every such curve was filed as active; further: % of control where 0% means no effect); conditions: HEK293 ACTOne CNG channel cells, membrane potential fluorescence; series mostly up to 22.9 µM
# Sequence of 3',5'-cyclic-AMP phosphodiesterase 4B (Homo sapiens) (Q07343 whole entry, looked up): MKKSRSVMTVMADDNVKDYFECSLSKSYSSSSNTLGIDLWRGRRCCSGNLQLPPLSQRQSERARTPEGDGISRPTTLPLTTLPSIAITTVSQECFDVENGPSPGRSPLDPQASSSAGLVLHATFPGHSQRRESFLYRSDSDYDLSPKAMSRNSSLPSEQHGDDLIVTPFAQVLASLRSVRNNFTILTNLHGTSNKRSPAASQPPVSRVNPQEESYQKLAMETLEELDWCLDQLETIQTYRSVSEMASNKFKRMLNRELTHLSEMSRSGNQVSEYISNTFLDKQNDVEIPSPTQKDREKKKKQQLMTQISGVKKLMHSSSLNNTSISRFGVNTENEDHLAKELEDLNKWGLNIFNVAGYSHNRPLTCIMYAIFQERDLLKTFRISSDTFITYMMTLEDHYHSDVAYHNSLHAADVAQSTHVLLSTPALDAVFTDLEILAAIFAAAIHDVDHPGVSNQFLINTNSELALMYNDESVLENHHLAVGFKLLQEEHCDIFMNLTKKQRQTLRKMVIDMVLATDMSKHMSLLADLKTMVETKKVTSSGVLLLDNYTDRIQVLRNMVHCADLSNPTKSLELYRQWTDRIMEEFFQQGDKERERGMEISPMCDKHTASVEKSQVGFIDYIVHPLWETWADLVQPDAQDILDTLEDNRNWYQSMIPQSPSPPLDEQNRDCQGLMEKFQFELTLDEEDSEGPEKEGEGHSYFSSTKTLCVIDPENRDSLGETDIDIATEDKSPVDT
# Procedure, shortened: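 Live HEK293 cells with a modified cyclic nucleotide-gated (CNG) channel report intracellular cAMP via membrane-potential dye fluorescence (ex 535/em 590 nm). Endogenous PDE-IV was targeted. Compounds were tested at up to 22.9 uM final; RO 20-1724 100 uM served as control.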
structure (smiles),measurement,setting,value
CCC(=O)c1ccc(O)cc1,"activity change, negative = inhibition",[1],-4.26%
same,"activity change, negative = inhibition",[2],-1.37%
same,Potency,[3],> 20.6 µM
Cc1c(O)cccc1C(=O)N[C@@H](CSc1ccccc1)[C@H](O)CN1C[C@H]2CCCC[C@H]2C[C@H]1C(=O)NC(C)(C)C,Potency,[4],25.2 µM (active)
same,Potency,[5],31.8 µM (active)
same,Potency,[6],24.4 µM (active)
same,Potency,[7],24.6 µM (active)
same,Potency,[8],inactive
same,"activity change, negative = cytotoxicity",[9],-108% (active)
same,Potency,[10],31.6 µM (active)
same,Potency,[11],31.6 µM (active)
same,Potency,[12],1.26 µM (active)
same,Potency,[13],31.6 µM (active)
CNC(=O)Oc1ccc2c(c1)[C@]1(C)CCN(C)[C@@H]1N2C,"activity change, negative = inhibition",[1],8.81%
same,"activity change, negative = inhibition",[2],5.79%
same,"activity, negative = inhibition",[14],4.34%
CC(COc1ccccc1)NC(C)C(O)c1ccc(O)cc1 (stereo not drawn),"activity change, negative = inhibition",[1],9.92%
same,"activity, negative = inhibition",[14],20.7%
same,Potency,[3],> 20.6 µM
O=C1O[C@H]([C@@H](O)CO)C(O)=C1O,Potency,[4],> 92 µM
same,Potency,[5],> 92 µM
same,Potency,[6],> 92 µM
same,Potency,[7],> 92 µM
same,Potency,[8],inactive
same,"activity change, negative = cytotoxicity",[9],3.88%
same,Potency,[15],inactive
same,Potency,[10],inactive
same,Potency,[11],inactive
same,Potency,[12],inactive
same,Potency,[13],inactive
same,outcome,[16],inactive
CCCCCCCCCCCCOS(=O)(=O)O,Potency,[4],> 92 µM
same,Potency,[5],> 92 µM
same,Potency,[6],> 92 µM
same,Potency,[7],> 92 µM
same,Potency,[8],inactive
same,"activity change, negative = cytotoxicity",[9],-3.87% and -0.403%
same,Potency,[15],inactive
same,Potency,[10],inactive
same,Potency,[11],inactive
same,Potency,[12],inactive
same,Potency,[13],inactive
same,outcome,[16],inactive
CN(C)CCC=C1c2ccccc2CCc2ccccc21,Potency,[17],15.8 µM (active)
same,"activity change, negative = inhibition",[2],-80% (active)
same,Potency,[3],> 46 µM and > 20.6 µM
same,Potency,[18],> 46 µM and > 20.6 µM
same,Potency,[8],inactive
same,outcome,[19],inactive
C[C@H](N)[C@H](O)c1cccc(O)c1,"activity change, negative = inhibition",[1],2.95%
same,"activity change, negative = inhibition",[2],-4.86%
same,Potency,[3],> 20.6 µM
same,Potency,[18],> 20.6 µM
same,Potency,[8],inactive
same,outcome,[19],inactive
NS(=O)(=O)c1cc2c(cc1C(F)(F)F)NC(Cc1ccccc1)NS2(=O)=O (stereo not drawn),"activity change, negative = inhibition",[1],-11.1%
same,"activity change, negative = inhibition",[2],0.596%
same,"activity, negative = inhibition",[14],1.32%
